Laboratory results from PubChem BioAssay (NCATS).
Inconclusive results are not listed. The source made the active and inactive calls. Unless noted, calls come from the whole dose curve; as a rule, active = well fitted curve in the direction sought with a large enough effect; inconclusive = small, poorly fitted or top-dose-only effect, or another doubt; inactive = no such curve, though single readings can be large; an effect the other way counts as inactive or inconclusive.

How the values were obtained:
[1] = qHTS for Inhibitors of Plasmodium falciparum (DD2) proliferation (AID 504314);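 note: parasite DNA measured by SYBR Green fluorescence after red cell lysis; plate controls were DMSO vehicle for no effect and artemisinin wells for full effect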
How it was run: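 Erythrocytes infected with P. falciparum Dd2 (0.3% parasitemia, 2.5% hematocrit) exposed to compound 72 h at 37C, 5% CO2. Parasite DNA quantified by SYBR Green fluorescence after saponin/Triton lysis overnight; normalized to 0.29 uM artemisinin and DMSO.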

[2] = qHTS for Inhibitors of Plasmodium falciparum (GB4) proliferation (AID 504315);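 note: 0% = DMSO vehicle and -100% = 0.29 µM artemisinin control; nearly all actives have a fitted effect of over 50% in size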
How it was run: (§1)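 Erythrocytes infected with P. falciparum line (0.3% parasitemia, 2.5% hematocrit final) incubated with compounds 72 h at 37 °C, 5% CO2; SYBR Green lysis buffer added, fluorescence read next day. Normalized to 0.29 uM artemisinin and DMSO.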

[3] = qHTS for Inhibitors of Plasmodium falciparum (7G8) proliferation (AID 504316);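 note: series mostly up to about 6.7 µM; 0% = DMSO vehicle and -100% = 0.29 µM artemisinin full kill; nearly all actives have a fitted effect of over 65% in size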
How it was run: as §1

[4] = qHTS for Inhibitors of Plasmodium falciparum (HB3) proliferation (AID 504318);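 note: 0% = DMSO vehicle and -100% = artemisinin control; nearly all actives have a fitted effect of over 60% in size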
How it was run: as §1

[5] = qHTS for Inhibitors of Plasmodium falciparum (CP250) proliferation (AID 504320);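 note: plate controls were DMSO vehicle for no effect and 0.29 µM artemisinin control for full effect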
How it was run: as §1

[6] = target: Atrial natriuretic peptide receptor 1 (Homo sapiens) (UniProt P16066); test: Natriuretic polypeptide receptor (hNpr1) antagonism - Pilot CMLD screen (AID 1347052; calls by dose curve;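 note: HEK293 cells with hNpr1 stimulated by hNppA peptide at 0.1 nM; cGMP level read as GloSensor luciferase luminescence after agonist stimulation; series mostly up to about 9.2 µM; % is set by controls: 0 for no effect and ±100 for the full control effect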)
Atrial natriuretic peptide receptor 1 (Homo sapiens), sequence (P16066 whole entry, looked up): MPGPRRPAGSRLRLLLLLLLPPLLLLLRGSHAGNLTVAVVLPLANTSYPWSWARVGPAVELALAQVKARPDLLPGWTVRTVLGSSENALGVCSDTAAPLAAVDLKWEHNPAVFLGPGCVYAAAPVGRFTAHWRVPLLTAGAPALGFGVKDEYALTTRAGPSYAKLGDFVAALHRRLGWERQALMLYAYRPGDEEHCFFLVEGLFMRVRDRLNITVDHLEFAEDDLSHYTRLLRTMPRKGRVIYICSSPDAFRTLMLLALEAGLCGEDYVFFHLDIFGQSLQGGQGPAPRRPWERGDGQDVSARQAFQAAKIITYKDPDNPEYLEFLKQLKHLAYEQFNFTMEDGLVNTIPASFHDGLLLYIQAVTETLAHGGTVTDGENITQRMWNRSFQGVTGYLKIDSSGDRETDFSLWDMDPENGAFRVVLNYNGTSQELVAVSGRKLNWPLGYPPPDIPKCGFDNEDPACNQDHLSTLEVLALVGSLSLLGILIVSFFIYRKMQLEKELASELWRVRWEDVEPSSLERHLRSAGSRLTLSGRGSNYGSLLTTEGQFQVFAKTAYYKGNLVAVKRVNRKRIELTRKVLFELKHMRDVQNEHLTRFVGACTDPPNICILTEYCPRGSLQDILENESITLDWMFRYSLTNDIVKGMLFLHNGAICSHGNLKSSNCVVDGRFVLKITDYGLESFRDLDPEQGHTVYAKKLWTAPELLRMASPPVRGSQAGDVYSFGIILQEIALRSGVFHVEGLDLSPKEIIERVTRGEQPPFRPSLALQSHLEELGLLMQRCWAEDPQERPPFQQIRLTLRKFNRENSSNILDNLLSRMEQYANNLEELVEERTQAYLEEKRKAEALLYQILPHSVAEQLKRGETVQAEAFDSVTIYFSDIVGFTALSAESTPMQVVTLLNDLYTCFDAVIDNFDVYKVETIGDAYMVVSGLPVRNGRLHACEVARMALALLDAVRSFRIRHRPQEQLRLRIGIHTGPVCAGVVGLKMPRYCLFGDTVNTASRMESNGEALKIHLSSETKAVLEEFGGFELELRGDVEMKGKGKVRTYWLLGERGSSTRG

O=C1[C@@H]2[C@H]3[C@H](O)[C@H](O)CC(=NOC[C@@H](O)COCc4ccco4)[C@@H]3CC[C@H]2C(=O)N1C1CCCCC1
inactive: Potency [1] | Potency [2] | Potency [3] | Potency [4] | Potency [5] | Potency [6]

O=C1CCC=C1C(O)c1ccccc1 (stereo unspecified)
inactive: Potency [1] | Potency [2] | Potency [3] | Potency [4] | Potency [5] | Potency [6]

C=CCNC(=O)N1CCc2nc(-c3ccccc3)c3c(c2C1)CO[C@@H](C)C3
inactive: activity, negative = inhibition [1] -1.14% [at 1.12 µM] | Potency [2] | Potency [3] | Potency [4] | Potency [5] | Potency [6]

O=C1[C@H]2[C@@H]3[C@@H](O)[C@H](O)CC(=NOCc4ccccc4)[C@@H]3CC[C@H]2C(=O)N1c1ccc(F)cc1F
inactive: Potency [1] | Potency [2] | Potency [3] | Potency [4] | Potency [5] | Potency [6]

O=C1[C@H]2[C@@H]3[C@@H](O)[C@H](O)CC(=NOCc4ccccc4)[C@H]3CC[C@H]2C(=O)N1C[C@@H]1CCCO1
inactive: Potency [1] | Potency [2] | Potency [3] | Potency [4] | Potency [5] | Potency [6]

CCN1C(=O)[C@@H]2[C@H]3[C@H](O)[C@H](O)CC(=NO[C@@H]4O[C@H](COC(C)=O)[C@@H](OC(C)=O)[C@H](OC(C)=O)[C@@H]4OC(C)=O)[C@@H]3CC[C@H]2C1=O
inactive: Potency [1] | Potency [2] | Potency [3] | Potency [4] | Potency [5] | Potency [6]

O=C(OCC(F)(F)F)[C@H](O)[C@@H](O)C(=O)OCC(F)(F)F
inactive: Potency [1] | Potency [2] | Potency [3] | Potency [4] | Potency [5] | Potency [6]

COC(=O)N[C@@H](CCc1ccccc1)[C@]1(C(=O)OC)CCCC1=O
inactive: Potency [1] | Potency [2] | Potency [3] | Potency [4] | Potency [5] | Potency [6]

COc1ccc2c(c1)[C@@]1(OCCC=C[C@@H]1C)C(=O)N2CC1CC1
inactive: Potency [1] | Potency [2] | Potency [3] | Potency [4] | Potency [5] | Potency [6]

C[C@]12O[C@@H]1[C@@H](O)C(Br)=C(CO)[C@@H]2O
inactive: Potency [1] | Potency [2] | Potency [3] | Potency [4] | Potency [5] | Potency [6]

Cc1ccc(S(=O)(=O)NC(CCc2ccccc2)CC(=O)C(C)(C)C)cc1 (stereo unspecified)
inactive: Potency [1] | Potency [2] | Potency [3] | Potency [4] | Potency [5] | Potency [6]

O=C1CCC=C1C(O)CCc1ccccc1 (stereo unspecified)
inactive: Potency [1] | Potency [2] | Potency [3] | Potency [4] | Potency [5] | Potency [6]

CC1(OC(=O)c2cnc3ccccc3n2)C(=O)C=C2C=C(C3CC3)OC=C2C1=O (stereo unspecified)
inactive: Potency [1] | Potency [2] | Potency [3] | Potency [4] | Potency [5] | Potency [6]

C=CCCN1C=C(C(=O)OCC)C(c2ccccc2)NC1=O (stereo unspecified)
inactive: Potency [1] | Potency [2] | Potency [3] | Potency [4] | Potency [5] | Potency [6]

C[C@@H]1C[C@H]2CC(=O)N3[C@H](CC(=O)N2[C@H]1c1ccccc1)C[C@@H](C)[C@@H]3c1ccccc1
inactive: Potency [1] | Potency [2] | Potency [3] | Potency [4] | Potency [5] | Potency [6]

COC(=O)N[C@H](CC(C)=O)c1cccc(F)c1
inactive: Potency [1] | Potency [2] | Potency [3] | Potency [4] | Potency [5] | Potency [6]

COC(=O)C1(C(=O)OC)CC=CCc2ccccc2[C@H]1C[N+](=O)[O-]
inactive: Potency [1] | Potency [2] | Potency [3] | Potency [4] | Potency [5] | Potency [6]

COc1cccc([C@H]2Oc3ccc(OC)cc3C(=NO[C@@H](C)c3cn([C@H](CO)Cc4ccccc4)nn3)[C@H]2O)c1
inactive: Potency [1] | Potency [2] | Potency [3] | Potency [4] | Potency [5] | Potency [6]

C=CCOC(=O)C(C(C)=O)[C@@H](NC(=O)OC)c1ccc(Cl)cc1 (stereo partly specified)
inactive: Potency [1] | Potency [2] | Potency [3] | Potency [4] | Potency [5] | Potency [6]

COCCN1C(=O)NC(c2cccc(C(F)(F)F)c2)C(C(=O)OC)=C1C (stereo unspecified)
inactive: Potency [1] | Potency [2] | Potency [3] | Potency [4] | Potency [5] | Potency [6]

O=c1n(-c2ccccc2)c(=O)n2n1CC[C@@H]1C(=NOC[C@@H](O)COCc3ccco3)[C@H]3O[C@H]3[C@@H](O)[C@H]12
inactive: Potency [1] | Potency [2] | Potency [3] | Potency [4] | Potency [5] | Potency [6]

C[C@H]1Cc2c(-c3ccccc3)nc3c(c2CO1)CN(C(=O)Cc1cccs1)CC3
inactive: Potency [1] | Potency [2] | Potency [3] | Potency [4] | Potency [5] | Potency [6]

CCOC(=O)CN1C(=O)[C@]2(OCCC=C[C@@H]2C)c2cc(OC)ccc21
inactive: Potency [1] | Potency [2] | Potency [3] | Potency [4] | Potency [5] | Potency [6]

CCOC(=O)CN1C(=O)[C@@]2(CC(C)=C[C@@H](COCc3ccccc3)O2)c2ccccc21
inactive: Potency [1] | Potency [2] | Potency [3] | Potency [4] | Potency [5] | Potency [6]

CC1(C)O[C@@H](C(O)(c2cc(C(F)(F)F)cc(C(F)(F)F)c2)c2cc(C(F)(F)F)cc(C(F)(F)F)c2)[C@H](C(O)(c2cc(C(F)(F)F)cc(C(F)(F)F)c2)c2cc(C(F)(F)F)cc(C(F)(F)F)c2)O1
inactive: Potency [1] | Potency [2] | Potency [3] | Potency [4] | Potency [5] | Potency [6]

Cc1cc2c(nc1C)CCCN2CC(O)CN1CCN(C)CC1 (stereo unspecified)
inactive: Potency [1] | Potency [2] | Potency [3] | Potency [4] | Potency [5] | Potency [6]
